# TDP1 cell CPT = growth inhibition of DT40 Tdp1-/-;hTDP1 cells with camptothecin (screen for TDP1 inhibitors) | chicken DT40 Tdp1-/-;hTDP1 cells + 20 nM CPT, ATP luminescence, 48 h | Potency, µM (titrated, usually from 46.2 µM), inactives show at the top dose activity change, negative = growth inhibition, most hits filed as inhibitors | hit rate 12% among 420,000 | AID 686979; also: potency is read from the fitted curve at half-maximal effect; % is scaled to controls: 0 for no effect and ±100 for the full control effect; nearly all actives have a fitted effect of over 55% in size
#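 Chicken DT40 Tdp1-/- cells stably complemented with human TDP1 were seeded at 400 cells/well in medium containing 20 nM camptothecin, exposed to pin-transferred compounds, and grown at 37 °C for at least 48 hr. Viability was read as ATP luminescence.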
# ClpP mod = qHTS Assay for Activators of ClpP; purified B. subtilis ClpP, FRET peptide cleavage, 20 min; Potency, µM (doses to about 57.5 µM), inactives show at the top dose activity change, negative = active; hit rate 1.9% among 340,000; AID 651965, 2013; active = well fitted falling curve with a large enough effect; inconclusive = small, poorly fitted or top-dose-only effect; inactive = no such curve, though single readings can be large or run the other way; also: potency is read from the fitted curve at half-maximal effect; the source files actives as falling curves though it sought activators and does not explain the sign; nearly all actives have a fitted effect of over 65% in size
# Target sequence (P80244 whole entry, looked up): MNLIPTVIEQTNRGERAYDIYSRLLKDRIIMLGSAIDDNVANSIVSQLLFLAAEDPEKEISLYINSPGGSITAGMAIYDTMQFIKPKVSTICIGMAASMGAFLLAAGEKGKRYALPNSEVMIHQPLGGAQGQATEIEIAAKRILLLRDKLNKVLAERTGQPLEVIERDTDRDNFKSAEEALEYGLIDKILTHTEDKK
#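 Purified B. subtilis ClpP, 10 microg/mL final in Tris/HCl pH8 with KCl, BSA, glycerol and Tween-20, cleaved an Abz/nitrotyrosine-quenched decapeptide. Fluorescence (ex 320, em 430) was read at 0 and 20 min at room temperature. Delta was normalized to 5.8 microM ADEP and DMSO/no-enzyme controls.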
# D3 antag = D3 dopamine receptor (human) antagonism | max response, negative = inhibition, % | hit rate 2.5% among 360,000 | D3R cells, DiscoveRx beta-arrestin luminescence, antagonist mode; stronger effect = lower value | P35462 | AID 652054; in the data active = max response below about -50%; inconclusive = no clear call, values can overlap the other calls; also: % is scaled to controls: 0 for no effect and ±100 for the full control effect
#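 Cells plated overnight at 1500 cells/well, then exposed to library compounds with dopamine controls for 90 minutes at 37 degrees C. DiscoveRx reagent added for 30–60 minutes at room temperature; luminescence read, quantitative HTS format.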
# IL1B secr inh = inflammasome signaling inhibition, IL-1 beta readout | hit rate 4.7% among 360,000 | THP-1 LPS/ATP IL-1B secretion, AlphaLISA, 16 h; stronger effect = lower value | activity change, % at 57.5 µM; in the data active = activity change below about -50%; inconclusive = mostly about -30% to -49%; also: % is scaled to controls: 0 for no effect and ±100 for the full control effect
#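 Secreted IL-1B measured by AlphaLISA bead assay after 16 h compound exposure of THP-1 cells; compounds (final up to 57.5 uM) added 1 h before LPS (250 ng/mL) and ATP (1.25 mM) stimulation; lower signal means less secretion.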
# DRD3 agonist = activates the human D3 dopamine receptor. P35462. D3R DiscoveRx beta-arrestin cells, luminescence, 90 min. max activation, %. hit rate 0.58% among 410,000; in the data active = max activation above about 30%; also: 0% is about no effect
#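 Agonist mode: compounds and dopamine controls were applied to plated cells for 90 min at 37 degrees C after an overnight attachment at 1500 cells/well. Luminescent read-out followed 30 - 60 minutes at room temperature with DiscoveRx detection reagent.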
# DT40 TDP1 no CPT = qHTS for Inhibitors of human tyrosyl-DNA phosphodiesterase 1 (TDP1): qHTS in cells in absence of CPT; hit rate 15% among 420,000; DT40 Tdp1-/- hTDP1 cells, no CPT, ATP luminescence, 48 h; Potency, µM (top dose mostly 46.2 µM), for the others: top-dose activity change, negative = growth inhibition, most hits filed as inhibitors; also: potency is read from the fitted curve at half-maximal effect; % is scaled to controls: 0 for no effect and ±100 for the full control effect; nearly all actives have a fitted effect of over 55% in size
#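 DT40 Tdp1-/-;hTDP1 cells, no CPT (DMSO vehicle only), 400 cells/well; compounds pin-transferred; ≥48 hr, 37 °C; CellTiter-Glo 30 min RT dark, luminescence read.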
# * = called active by the depositor; i = inactive; ? = inconclusive; . = no result given; [ ] = another dose, or the depositor's remark. This is a sample that favours compounds with a hit; in the whole collection about 21% have one here. Unless noted, calls follow the shape of the dose curve; as a rule, active = well fitted inhibition curve with a large enough effect; inconclusive = small, poorly fitted or top-dose-only effect; inactive = flat fitted curve, though single readings scatter.
SMILES,TDP1 cell CPT,ClpP mod,D3 antag,IL1B secr inh,DRD3 agonist,DT40 TDP1 no CPT
CC(C)(C)c1ccc(OCCn2c(CCNC(=O)C3CCCCC3)nc3ccccc32)cc1,11µM*,-1%,.,.,.,3.2µM*
COc1ccc(OC)c(NC(=O)c2cc(OC(C)=O)cc(C(=O)Nc3cc(OC)ccc3OC)c2)c1,?,-21%,48,-10,13,10µM*
CCN(CC)C(=O)c1sc(NC(=O)C(C)Sc2nc(-c3ccccc3)cc(C(F)(F)F)n2)c(C(=O)OC)c1C (centres undefined),7.3µM*,-5%,.,.,-8,7.3µM*
O=C1CN(c2nc(-c3ccccc3)c3cc(Cl)ccc3n2)c2ccccc2N1,16µM*,-4%,0,7,0,21µM*
Cc1cc(C)c(S(=O)(=O)N2CCCOC2CNC(=O)C(=O)NCCc2c[nH]c3ccccc23)c(C)c1 (centres undefined),?,-2%,12,-15,3,15µM*
COc1ccc(-n2c(NNC(C)=O)nc3sc4c(c3c2=O)CCCC4)cc1,3.3µM*,-4%,-15,-16,-4,4.1µM*
COCCCNC(=S)N/N=C/c1cccc(OC)c1O,0.82µM*,.,0,-3,15,0.65µM*
COc1ccc(OC)c(NC(=O)Nc2cccc3ccccc23)c1,-19%,?,-57*,0,-16,-19%
O=c1[nH]cc(S(=O)(=O)N2CCCc3ccccc32)c(=O)[nH]1,7%,-3%,-5,9,2,20%
C[C@H](CO)N1C[C@H](C)[C@@H](CN(C)S(=O)(=O)c2ccccc2)OCc2cnnn2CCCC1=O,3%,2%,12,18,-1,1%
Cc1ccc2nc(N3CCN(CCO)CC3)nc(-c3ccccc3)c2c1,?,-5%,?,?,-26,?
COc1ccc(C(=O)NCCn2cc(SCC(=O)Nc3ccccc3)c3ccccc32)cc1OC,?,-1%,.,.,6,?
CN(C)c1ccc(C=NNc2ccccn2)c(Cl)c1,?,-28%,2,9,9,?
CN(c1ccc(C(=O)N2CCN(Cc3ccccc3)CC2)cc1)S(=O)(=O)c1ccccc1,-28%,.,-26,?,-17,15µM*
CCC(C)(C)C1CCC(NC(=O)c2ccc(S(=O)(=O)N3CCOCC3)cc2)CC1 (centres undefined),15µM*,-3%,7,-2,1,23µM*
COc1ccccc1C(=O)N1CCCN(C(=O)c2ccccc2OC)CC1,-8%,-5%,-2,-25,-10,1%
CCOC(=O)C1=C(C)N(C[C@@H]2CC[C@@H](Cc3ccc(-c4ccccc4)cc3)O2)C(=O)NC1c1ccc(Cl)cc1 (some centres undefined),?,-3%,0,-52*,-29,21µM*
CC(=O)Nc1nnc(SCC(=O)N2C(C)CCCC2C)s1 (centres undefined),-1%,-1%,-14,-7,-13,-5%
CC(C)(C)OC(=O)N[C@H](C(=O)OC(C)(C)C)c1ccccc1,?,3%,-13,29,11,-15%
COc1ccccc1-c1cnc(C(O)c2ccc(F)cc2C)[nH]1 (centres undefined),?,-10%,13,18,7,?
Cc1ccc(-c2cc(C(=O)NC3=NCCS3)c3ccccc3n2)cc1C,?,-11%,-8,-9,-11,-28%
O=C(CN1CCN(S(=O)(=O)c2ccccc2F)CC1)Nc1ccccc1C(=O)c1ccccc1,?,-1%,6,-17,2,29µM*
CCOC(=O)c1nc(Nc2ccccc2CC)c2ccccc2n1,?,1%,-8,-2,-12,18µM*
Cc1nc2ccccn2c1C(=O)NNC(=S)Nc1ccccc1,5%,.,-27,10,-2,-7%
CCCCc1nn2c(=O)cc(COC(=O)c3ccc(NC(=O)c4ccccc4Cl)cc3)nc2s1,-17%,-3%,.,.,2,-19%
O=C(c1cccc(NS(=O)(=O)c2ccc(F)c(F)c2)c1)N1CCN(C(c2ccccc2)c2ccccc2)CC1,-29%,32µM*,22,-14,-2,?

# Assay outcomes (PubChem BioAssay)
